Laboratory results published in PubChem BioAssay (NCATS).
Results filed as inconclusive are left out. Active and inactive are the calls of the source. The call rests on the fitted dose curve; in most records, active means well fitted cell-killing curve with a large enough effect; inconclusive means small, poorly fitted or top-dose-only effect, or effect the other way; inactive means flat fitted curve, though single readings scatter.

These compounds were tested on SKOV3 (assay: Primary qHTS to identify gynecologic anti-cancer compounds using libraries of approved drugs and bioactive compounds (AID 1345084; further: nearly all actives have a fitted effect of over 55% in size)). Conditions: Gynecologic cancer cell panel viability, ATPlite luminescence, 48 h; series mostly up to 57.5 µM; activity change, negative = cytotoxicity: at the top concentration.
Method in brief: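 Cell viability after 48 h drug treatment, ATPlite luminescence readout; five doses.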
On the % scale 0 is the no-effect control and ±100 the full control effect.

SMILES	activity change, negative = cytotoxicity
COc1ccc2c(c1O)OC[C@H]1c3ccc(O)cc3O[C@@H]21	-0.232% (inactive)
Cc1c(CN(C)C(=O)/C=C/c2cnc3c(c2)CCC(=O)N3)oc2ccccc12	7.71% (inactive)
COC1=CC(=O)C[C@@H](C)[C@]12Oc1cc(OC)cc(OC)c1C2=O	-1.34% [at 38.5 µM] (inactive)
CC1CCC2(C(=O)OC3OC(CO)C(O)C(O)C3O)CCC3(C)C(=CCC4C5(C)CC(O)C(O)C(C)(C(=O)O)C5CCC43C)C2C1(C)O (stereo not given)	-1.99% [at 25.3 µM] (inactive)
CC1CCC2C(C)(C)CC(C)(CO)C2(O)C1C(=O)O (stereo not given)	-1.76% (inactive)
O=c1c2ccccc2nc2n1CCC2O (stereo not given)	-2.16% (inactive)
CC(C)(O)c1ccc2c(c1)C(=O)CC1[C@](C)(CO)CCC[C@]21C (stereo not given in full)	24.8% [at 38.5 µM] (inactive)
CC1CCC2C(C)(C)C(O)CCC2(C)C12Cc1c(O)cc3c(c1O2)C(N)=NC3 (stereo not given)	15.6% [at 38.5 µM] (inactive)
C=CC1(C)CC(O)C2(CCC3C(C)(C(=O)O)CCCC3(C)C2=O)C1 (stereo not given)	29.8% [at 38.5 µM] (inactive)
CC1(C)CC2C3=CCC4C5(C)CCC(OC6OC(CO)C(O)C(OC7OC(CO)C(O)C(OC8OC(CO)C(O)C(OC9OC(COC%10OC(CO)C(O)C(O)C%10O)C(O)C(O)C9O)C8O)C7O)C6O)C(C)(C)C5CCC4(C)C3(C)CCC2(C(=O)O)CC1O (stereo not given)	0% [at 6.55 µM] (inactive)
CC1CCC2(C)C(CC(O)C(O)C23CO3)C1(C)CCC1=CC(=O)OC1O (stereo not given)	-0.556% [at 38.5 µM] (inactive)
COC1C=C([C@@H]2CC=C3[C@@]4(C)C(CC[C@]32C)[C@@]2(C)C=CC(=O)C(C)(C)C2C[C@H]4OC(C)=O)C(=O)O1 (stereo not given in full)	32.5% [at 25.3 µM] (inactive)
CCNC(=O)[C@H]1O[C@H](n2cnc3c(NCC(c4ccccc4)c4ccccc4)nc(C(=O)NCCNC(=O)NC4CCN(c5ccccn5)CC4)nc32)[C@H](O)[C@@H]1O	28.3% (inactive)
C[C@@H]1O[C@@H](O[C@H]2[C@H](OC(=O)[C@]34CCC(C)(C)C[C@H]3C3=CCC5[C@@]6(C)CC[C@H](O[C@@H]7O[C@H](CO[C@@H]8OC[C@H](O)[C@H](O)[C@H]8O)[C@@H](O)[C@H](O)[C@H]7O)C(C)(C)C6CC[C@@]5(C)[C@]3(C)C[C@H]4O)OC[C@@H](O)[C@@H]2O)[C@H](O)[C@H](O)[C@H]1O[C@@H]1OC[C@H](O)[C@H](O[C@@H]2OC[C@@H](O)[C@H](O)[C@H]2O)[C@H]1O (stereo not given in full)	14.1% [at 6.55 µM] (inactive)
COC(=O)C1=CO[C@@H](O[C@@H]2O[C@H](CO)[C@@H](O)[C@H](O)[C@H]2O)[C@@H]2[C@@H](C)[C@@H](O)C[C@H]12	-1.87% [at 38.5 µM] (inactive)
COc1c(C(CC(C)C)OC(C)=O)ccc(Oc2c(O)cc(C)cc2/C=C/C(C)=O)c1C(=O)O (stereo not given)	-10.6% [at 25.3 µM] (inactive)
CC1(C)CCC2(C(=O)OC3OC(COC4OC(CO)C(O)C(O)C4O)C(O)C(O)C3O)CCC3(C)C(=CCC4C5(C)CCC(O)C(C)(C(=O)O)C5CCC43C)C2C1O (stereo not given)	21% [at 11.6 µM] (inactive)
C[C@]12CCC[C@](C)(C(=O)O)C1CCC13C=C(CO)C(CCC12)C3 (stereo not given in full)	-1.1% [at 38.5 µM] (inactive)
COc1cc(C2Oc3c(OC)cc(CCCO[C@@H]4O[C@H](CO)[C@@H](O)[C@H](O)[C@H]4O)cc3C2CO)ccc1O (stereo not given in full)	-13% [at 25.3 µM] (inactive)
CC1(C)CC[C@]2(C(=O)O[C@@H]3O[C@H](CO)[C@@H](O)[C@H](O)[C@H]3O)CC[C@]3(C)C(=CCC4[C@@]5(C)C[C@@H](O)[C@H](O)C(CO)(CO)C5CC[C@]43C)C2[C@@H]1O (stereo not given in full)	-13.3% [at 25.3 µM] (inactive)

SMILES	activity change, negative = cytotoxicity
C[C@@H]1O[C@@H](O[C@H]2[C@H](OC(C#N)c3ccc(O)cc3)O[C@H](CO)[C@@H](O)[C@@H]2O)[C@H](O)[C@H](O)[C@H]1O (stereo not given in full)	3.71% [at 25.3 µM] (inactive)
C=C1CC[C@@H]2[C@](C)(CO[C@@H]3O[C@H](CO)[C@@H](O)[C@H](O)[C@H]3O)CCC[C@@]2(C)[C@@H]1CCC1=CCOC1=O	-43.5% [at 25.3 µM] (inactive)
C=CC1(C)CC(OC(=O)C(=C)C(O)COC(C)=O)C(C(=C)C(=O)OC)C(O)C1C(=C)CO (stereo not given)	3.73% [at 25.3 µM] (inactive)
COC(=O)[C@@]1(O)C=CC[C@@H]2[C@@]3(C)C[C@@H](c4ccoc4)OC(=O)[C@H]3CC[C@]21C	6.78% [at 38.5 µM] (inactive)
CC(C)(O)C1CC=C(C(=O)OCC2OC(Oc3c(O)cc(C(=O)O)cc3O)C(O)C(O)C2O)CC1 (stereo not given)	0% [at 25.3 µM] (inactive)
OCCc1ccc(O[C@@H]2O[C@H](CO)[C@@H](O)[C@H](O)[C@H]2O)c(O)c1	2.6% [at 38.5 µM] (inactive)
C[C@@H]1CC[C@]2(C)C(C[C@@H](O)[C@H](O)[C@]23CO3)[C@@]1(C)CCc1ccoc1 (stereo not given in full)	1.39% [at 38.5 µM] (inactive)
COC1(CC(C)C)NC(=O)C(O)(Cc2ccccc2)NC1=O (stereo not given)	1.72% [at 38.5 µM] (inactive)
O=C1CC(c2ccc([N+](=O)[O-])cc2)=NN1c1ccccc1	0.312% (inactive)
CC(C)C(=O)c1cn(CC(=O)COc2ccc(Oc3ccccc3)cc2)c2ccc(C(=O)O)cc12	5.18% (inactive)
NC(=O)[C@H]1CCCCc2c1[nH]c1ccc(Cl)cc21	4.6% [at 25.3 µM] (inactive)
COC12CC3C(C(C)C1=CC(=O)O2)C(O)C(OC(C)=O)C1C(C)(C)C(OC(C)=O)CCC31C (stereo not given)	-2.73% [at 25.3 µM] (inactive)
CC(C)C(C#N)O[C@@H]1O[C@H](CO[C@@H]2OC[C@](O)(CO)[C@H]2O)[C@@H](O)[C@H](O)[C@H]1O (stereo not given in full)	8.9% [at 38.5 µM] (inactive)
O=C(CCCCc1ccc2ccccc2c1)C(F)(F)F	8.6% [at 116 µM] (inactive)
C[C@@H]1CCC2C(C)(C)[C@H](O)CC[C@]2(C)[C@@]12Cc1c(O)cc3c(c1O2)CN(CCO)C3=O (stereo not given in full)	-20.9% [at 25.3 µM] (inactive)
C[C@@H]1C(=O)O[C@H]2CC34[C@H]5C[C@@H](C(C)(C)C)C36[C@@H](OC(=O)[C@@H]6O)OC4(C(=O)O5)[C@]21O (stereo not given in full)	6.9% (inactive)
Cc1cc(O)c(C(C)C)cc1O[C@@H]1O[C@H](CO)[C@@H](O)[C@H](O)[C@H]1O	-4.32% [at 38.5 µM] (inactive)
C=C1C[C@]23C[C@H]1CC[C@H]2[C@@]12C=C[C@H](O)[C@@](C)(C(=O)O1)[C@H]2[C@@H]3C(=O)O	-3.88% [at 38.5 µM] (inactive)
C=CC1(C)CC2=CCC3C(C)(C(=O)O)CCCC3(C)C2CC1OC(C)=O (stereo not given)	15.5% [at 38.5 µM] (inactive)
O=c1ccn([C@@H]2O[C@H](CO)[C@@H](O)[C@H]2O)c(=O)[nH]1	21.4% (inactive)
